Results on 15 compounds are retold here after PubChem BioAssay (NCI).

The panel holds about 83,000 compounds, 20% with a hit somewhere; the sample as a whole holds those more often.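 48-hour exposure, single concentration, 96-well plates; percent growth endpoint where 0 means no net growth. Active: below 10.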 A number with no mark means an inactive call. Activity calls are given as the source filed them.

The subject of this assay is HL-60(TB) leukemia. Put plainly: NCI-60 one-dose screen, 48 h (100 = growth as untreated, 0 = no growth, -100 = all killed). The conditions noted are these: 10 µM unless noted.
Turning to `COc1cc(/C(C)=C(\c2ccc(Cl)cc2)c2ccc(OCCN3CCCC3)cc2)ccc1F`, the growth is 38.4%.

`N#Cc1c(-c2ccccc2)cc(-c2ccccc2)n(CC(=O)O)c1=O`: the growth was 23.6%.

As to `c1ccc(-c2nnc(Nc3ccc4c(c3)OCCO4)o2)c(NCc2ccncc2)c1`, the growth is 6.43% (active).

On to `Cc1ccc(Cn2c(O)c(N=NC(=O)c3ccc(S(N)(=O)=O)cc3)c3ccccc32)cc1`, for which the growth is 98.6%.

For `CCOC(=O)c1cnc2c(N=Nc3ccc(OC)cc3)c(N)nn2c1N`, the growth was 96.2%.

Take `CCN1C(=O)N(CC)C2C1NC(=S)N2/N=C/c1ccc(C(F)(F)F)cc1` (stereo not given): the growth was 78.8%.

For the compound `CCOC(=O)C(O)C(O)C(=O)OCC` (stereo not given), the growth is 102%.

As to `CCOC(=O)c1ccc2c(c1)c1c(C)c3ccncc3c(C)c1n2C`, the growth is 3.93% (active).

Consider `N=C(N)c1nn(C2OC(CO)C(O)C2O)c2nc[nH]c(=O)c12` (stereo not given), for which the growth is -25.2% (active).

For the compound `C=C1C(=O)O[C@H]2[C@H]1CC/C(COC(=O)NCCc1c[nH]c3ccccc13)=C\CC[C@@]1(C)O[C@@H]21`, the growth was -46.2% (active).

Turning to `Cn1c2c(cc(S(=O)(=O)c3ccccc3)c1=O)CCc1c-2cnn1-c1cccc(Cl)c1`, the growth is 107%.

As for `CN1CCN(Cn2nc(-c3cc(Cl)cc(Cl)c3Cl)oc2=S)CC1`, the growth was 82%.

As for `C=C[C@@H]1C[C@@H]2Cc3c(C)cc(C)cc3N1O2`, the growth was 0.0364% (active).

Regarding `COc1cc2nc3cc([N+](=O)[O-])ccc3c(NCCCNCC(C)(C)O)c2cc1OC`, the growth was -0.733% (active).

Take `N#CC1C(=O)SC2c3ccccc3C(=O)c3ccccc3C12` (stereo not given): the growth was 98.4%.
